Screening data (PubChem BioAssay)
JMJD2A Tudor: qHTS Assay for Inhibitors of JMJD2A-Tudor Domain; Lysine-specific demethylase 4A (Homo sapiens), O75164; Potency, µM (highest dose often 114 µM), hits mostly inhibitors; AlphaScreen JMJD2A-Tudor / H3K4me3 peptide binding; 4.4% of 390,000 active; further: nearly all actives have a fitted effect of over 50% in size
G9a block: qHTS Assay for Inhibitors of Histone Lysine Methyltransferase G9a | 8.8% of 350,000 active | Potency, µM (titrated, usually from 102 µM), usual class: inhibitors | Histone-lysine N-methyltransferase EHMT2 (Homo sapiens), Q96KQ7 | G9a H3K9 monomethylation, AlphaScreen, 2 h; further: nearly all actives have a fitted effect of over 75% in size
Target sequence (Q96KQ7 913-1193 limits assumed): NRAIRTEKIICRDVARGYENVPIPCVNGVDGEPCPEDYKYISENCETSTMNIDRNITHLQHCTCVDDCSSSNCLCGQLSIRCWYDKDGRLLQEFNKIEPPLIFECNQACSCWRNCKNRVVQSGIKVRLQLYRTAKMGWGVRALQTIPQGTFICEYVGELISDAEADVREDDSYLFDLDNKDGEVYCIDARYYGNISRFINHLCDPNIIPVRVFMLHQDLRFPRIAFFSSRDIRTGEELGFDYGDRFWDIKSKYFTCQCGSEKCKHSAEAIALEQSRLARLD
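Methyltransferase reactions run at room temperature for 2 h (20 nM enzyme, 500 nM biotin-H3K9 peptide, 20 uM SAM) after a 15 min compound preincubation; product detected by AlphaScreen beads and anti-H3K9me1 antibody.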
HP1b chromo inh: HTS for Inhibitors of HP1-beta Chromodomain Interactions with Methylated Histone Tails; Chromobox protein homolog 1 (Homo sapiens), P83916; AlphaScreen HP1-beta / biotin-H3K9me3 peptide binding; Potency, µM (doses to about 114 µM), usual class: inhibitors; 0.56% of 390,000 active; AID 540317, 2011; further: nearly all actives have a fitted effect of over 70% in size
Target sequence (P83916 whole entry, looked up): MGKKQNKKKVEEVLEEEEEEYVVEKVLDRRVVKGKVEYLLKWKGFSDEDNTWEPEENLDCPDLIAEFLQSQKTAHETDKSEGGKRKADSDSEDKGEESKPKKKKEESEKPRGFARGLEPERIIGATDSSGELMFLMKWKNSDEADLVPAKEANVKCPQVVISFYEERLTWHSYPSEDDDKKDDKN
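Compound inhibition of the preformed complex between 50 nM HP1-beta and 50 nM biotinylated H3K9me3 peptide was read by AlphaScreen. Buffer was PBS pH 7.4 with 0.01% Tween-20. Incubations ran 30 min at room temperature, with 10 ug/mL donor/acceptor beads.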
L3MBTL1 block: qHTS Assay for the Inhibitors of L3MBTL1; 0.66% of 230,000 active; AlphaScreen L3MBTL1–H3K9me1 peptide binding; Potency, µM (doses to about 57.1 µM), most hits filed as inhibitors; AID 485360, 2010; further: nearly all actives have a fitted effect of over 60% in size
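L3MBTL1 (50 nM) pre-complexed 30 min with biotinylated H3(1-15)K9me1 peptide (75 nM), then compounds added for 30 min at room temperature; AlphaScreen streptavidin donor/nickel chelate acceptor beads (10 ug/mL final) read after 30 min dark incubation.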
BAZ2B inh: qHTS Assay for Inhibitors of BAZ2B; Bromodomain adjacent to zinc finger domain protein 2B (Homo sapiens), Q9UIF8; AlphaScreen BAZ2B-H3K14Ac peptide displacement; Potency, µM (doses to about 114 µM), actives largely listed as inhibitors; 4.4% of 360,000 active; AID 504333, 2011; further: nearly all actives have a fitted effect of over 60% in size
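BAZ2B 50 nM plus b-H3(5-23)K14Ac 50 nM, PBS pH 7.4/0.01% Tween-20, 30 min RT; compound added (max 110 uM), 30 min RT; streptavidin donor/Ni-chelate acceptor beads 10 ug/mL final, 20 min dark; AlphaScreen read.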
Sfp inh: qHTS Assay for Inhibitors of Bacillus subtilis Sfp phosphopantetheinyl transferase (PPTase) | Biochemical Sfp PPTase activity, qHTS | Potency, µM, hits mostly inhibitors | 3.5% of 310,000 active | AID 1490, 2009;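 further: the enzyme is Sfp with the accession as filed and its product quenches rhodamine fluorescence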
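Compounds were incubated with enzyme (final 15 nM) for 15 min at room temperature before substrate addition started the reaction. Fluorescence at 525 nm excitation, 598 nm emission was recorded immediately and after 30 minutes.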
A number is an active result; [ ] = remark or other dose. Most compounds without a hit are left out; they make up all but 12% or so of the library. The call rests on the fitted dose curve; in most records, active means well fitted curve in the direction sought with a large enough effect; inconclusive means small, poorly fitted or top-dose-only effect, or another doubt; inactive means no such curve, though single readings can be large; an effect the other way counts as inactive or inconclusive.

For O=C(NCCCN1CCCC1=O)c1ccc2c(c1)NC(=O)C(N1CCOCC1)S2 (stereo unspecified) the results were JMJD2A Tudor inactive, G9a block inactive[12.7 µM], HP1b chromo inh inactive, L3MBTL1 block inactive, BAZ2B inh inactive and Sfp inh 70.8µM.
`O=[N+]([O-])c1ccc(C2CCCC/C2=N/O)c([N+](=O)[O-])c1` (stereo unspecified) gave JMJD2A Tudor inactive, G9a block inactive, HP1b chromo inh inactive, BAZ2B inh inactive and Sfp inh inactive.
For CCOc1ccccc1C=C1SC(=S)N(CC)C1=O the results were JMJD2A Tudor inconclusive and HP1b chromo inh inactive.
For COc1cc(C(=O)NC2CCCc3ccccc32)cc(OC)c1OC (stereo unspecified) the results were JMJD2A Tudor inactive, G9a block inactive, HP1b chromo inh inactive, BAZ2B inh inactive and Sfp inh inactive.
`COC(=O)c1cc(C)nc2c1C(=O)C(=O)C=C2N1CCOCC1` gave JMJD2A Tudor inactive, G9a block 44.7µM, HP1b chromo inh inactive, BAZ2B inh 50.1µM and Sfp inh inactive.
Screening O=C(Cc1ccccc1)Nc1ccc(-c2nnc(-c3ccco3)o2)cc1 returned JMJD2A Tudor inactive, G9a block inactive, HP1b chromo inh inactive, L3MBTL1 block inactive, BAZ2B inh inactive and Sfp inh inactive.
C#CCOCCOCCOCCNc1nc(N2CCN(C(=O)CCCCCCCCCCNC(=O)Cn3cc(CCCCCN)nn3)CC2)nc(N2CCN(C(=O)CCCCCCCCCCNC(=O)[C@@H]([C@H](C)O)n3cc(C)nn3)CC2)n1 was read as JMJD2A Tudor 79.4µM, G9a block inactive[2.33 µM], HP1b chromo inh inconclusive, L3MBTL1 block inactive and BAZ2B inh inconclusive.
COC(=O)CNc1n[nH]c(=S)[nH]c1=O was read as JMJD2A Tudor inactive[11.4 µM], G9a block inconclusive, HP1b chromo inh inactive, L3MBTL1 block inactive, BAZ2B inh inactive and Sfp inh 50µM.
COc1cc2c(cc1OC)C(COc1ccccc1OC)N(C(=O)CC(C)C)CC2 (stereo unspecified) was read as JMJD2A Tudor inactive, G9a block inactive, HP1b chromo inh inactive and BAZ2B inh inactive.
Screening CCOC(=O)c1c(NC(=O)CSc2nnc(-c3ccco3)o2)sc(C(C)=O)c1C returned JMJD2A Tudor inactive, G9a block inactive, HP1b chromo inh inactive, BAZ2B inh inactive and Sfp inh inactive.
COc1ccc(NC(=O)CCCn2c(=O)c3sccc3n(Cc3ccc(C)cc3C)c2=O)cc1 was read as JMJD2A Tudor inactive, G9a block inactive, HP1b chromo inh inactive, L3MBTL1 block inactive, BAZ2B inh inactive and Sfp inh 50µM.
For CCn1c(CCNC(=O)c2ccc(C)cc2)n[nH]c1=S the results were JMJD2A Tudor 6.3µM, G9a block inconclusive, HP1b chromo inh inactive, L3MBTL1 block inactive, BAZ2B inh inactive and Sfp inh inactive.
Screening O=[N+]([O-])c1ccccc1CN1CCN(S(=O)(=O)Cc2ccccc2)CC1 returned JMJD2A Tudor 0.794µM, HP1b chromo inh inconclusive, BAZ2B inh 44.7µM and Sfp inh inconclusive.
`COc1ccc(S(=O)(=O)N2N=C(c3ccc(NS(C)(=O)=O)cc3)CC2c2ccco2)cc1` (stereo unspecified) gave JMJD2A Tudor inactive, G9a block inconclusive, HP1b chromo inh inactive and Sfp inh 56µM.
`O=C(O)c1sc2cc(C(F)(F)F)cnc2c1-c1ccccc1` gave JMJD2A Tudor inactive, G9a block inactive[0.0925 µM], HP1b chromo inh inactive, L3MBTL1 block inactive, BAZ2B inh inactive and Sfp inh inactive.
CCOC(=O)N1CCC(NC(=O)c2sc3nc4n(c(=O)c3c2C)CCCC4)CC1 was read as JMJD2A Tudor inactive, G9a block inactive[12.7 µM], HP1b chromo inh inactive, BAZ2B inh inactive and Sfp inh inactive.
`C#CCOCCOCCOCCNc1nc(N2CCN(C(=O)CCCCCCCCCCNC(=O)[C@@H](CCC(=O)O)n3cc(CCCCCN)nn3)CC2)nc(N2CCN(C(=O)CCCCCCCCCCNC(=O)[C@H](CO)n3cc(CCCSC)nn3)CC2)n1` gave JMJD2A Tudor 45µM, G9a block inactive[2.33 µM], HP1b chromo inh inactive, L3MBTL1 block inactive and BAZ2B inh inconclusive.
CCOC(=O)C1=C(C)N(c2ccccc2)C(=O)/C1=C\c1ccco1 was read as JMJD2A Tudor inconclusive, G9a block 40µM, HP1b chromo inh inactive, L3MBTL1 block inconclusive, BAZ2B inh inactive and Sfp inh 56µM.
